Compound activity deposited in PubChem BioAssay by National Center for Advancing Translational Sciences (NCATS).
Sampled rows, rich in hits. Any-hit rate of the full collection: about 10%.
HEK cytotox = HEK 293 cell cytotoxicity. Potency, µM (highest dose often 115 µM), for the others: at the highest dose activity change, negative = cytotoxicity, actives largely listed as inhibitors. AID 1345083. actives 6.6% (n = 94,000). HEK 293 viability, ATP luminescence (CellTiter-Glo), 48-72 h; further: on the % scale 0 is the no-effect control and ±100 the full control effect; nearly all actives have a fitted effect of over 60% in size
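Cytotoxicity was scored by loss of ATP-coupled luminescence (CellTiter-Glo) in HEK 293 cells. Compound treatment ran 48 or 72 hr at 37 degree Celsius, 5% CO2, 95% humidity.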
NPR1 antag = human Npr1 receptor antagonism; P16066; HEK293 hNpr1 GloSensor cGMP, ANP-stimulated luminescence; Potency, µM (titrated, usually from 46.3 µM), without a hit: at the top dose activity change, negative = inhibition, actives largely listed as inhibitors; actives 1.6% (n = 76,000); AID 1347048; calls by dose curve; further: on the % scale 0 is the no-effect control and ±100 the full control effect; nearly all actives have a fitted effect of over 60% in size
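HEK293 cells stably expressing human Npr1 and cGMP GloSensor pGS-40F, loaded 2 h with 2% GloSensor reagent, given compound 30 min at room temperature. Luminescence read before and 20 min after 0.1 nM hNppA.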
GPT2 inhibitor = GPT2 alanine aminotransferase inhibition; Q8TD30; Recombinant GPT2, coupled pyruvate oxidase/HRP Amplex Red fluorescence; Potency, µM (series often up to 57.7 µM), without a hit: top-dose activity change, negative = inhibition, hits mostly inhibitors; actives 0.25% (n = 100,000); AID 1671188; further: on the % scale 0 is the no-effect control and ±100 the full control effect; nearly all actives have a fitted effect of over 60% in size
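Inhibition is scored from Amplex Red fluorescence generated when pyruvate oxidase and HRP act on pyruvate released by GPT2. Reactions contain 10ng/uL enzyme, 250uM a-KG and 2mM L-alanine and run 30 min at room temperature.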
FLuc inh-1 = blocks purified firefly luciferase enzyme activity | Potency, µM (top dose mostly 115 µM), usual class: inhibitors | P08659 | purified P. pyralis luciferase, luminescence, biochemical | actives 2.5% (n = 76,000); further: on the % scale 0 is the no-effect control and ±100 the full control effect; nearly all actives have a fitted effect of over 65% in size
Target sequence (P08659 whole entry, looked up): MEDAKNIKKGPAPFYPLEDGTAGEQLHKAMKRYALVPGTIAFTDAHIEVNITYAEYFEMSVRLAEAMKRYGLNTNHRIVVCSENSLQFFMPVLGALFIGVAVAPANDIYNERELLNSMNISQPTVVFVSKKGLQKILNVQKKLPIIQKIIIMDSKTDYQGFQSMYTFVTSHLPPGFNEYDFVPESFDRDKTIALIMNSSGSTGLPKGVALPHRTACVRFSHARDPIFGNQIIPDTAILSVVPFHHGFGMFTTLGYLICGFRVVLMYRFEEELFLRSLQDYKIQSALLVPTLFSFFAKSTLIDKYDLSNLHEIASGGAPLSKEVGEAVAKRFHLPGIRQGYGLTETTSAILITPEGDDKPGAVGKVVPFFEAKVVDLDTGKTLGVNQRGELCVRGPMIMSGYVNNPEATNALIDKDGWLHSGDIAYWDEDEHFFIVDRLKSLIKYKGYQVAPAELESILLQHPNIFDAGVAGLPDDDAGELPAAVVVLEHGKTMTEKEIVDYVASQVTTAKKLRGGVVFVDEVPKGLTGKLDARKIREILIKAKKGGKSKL
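Luminescence read by CCD imager after adding enzyme (10nM final) to wells holding compound, titrated in qHTS. Substrates 10uM each D-luciferin and ATP; buffer 50mM Tris acetate pH 7.5, 10mM Mg acetate, Tween-20, BSA.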
3T3 cytotox = cytotoxic compounds in NIH 3T3 cells. Potency, µM (titrated, usually from 96.7 µM), without a hit: at the highest dose activity change, negative = cytotoxicity, hits mostly inhibitors. NIH 3T3 viability, CellTiter-Glo ATP luminescence, 48-72 h. actives 4.3% (n = 94,000); further: on the % scale 0 is the no-effect control and ±100 the full control effect; nearly all actives have a fitted effect of over 55% in size
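Mouse fibroblast NIH 3T3 cells, 400 per well, received compound via pintool and were incubated for 48 or 72 hr prior to CellTiter-Glo ATP luminescence measurement.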
FLuc SDR -ATP = binders stabilizing firefly luciferase, without ATP. shares compounds with FLuc inh-1. Purified FLuc-C-HiBiT, Nano-Glo HiBiT luminescence, no ATP. Potency, µM (doses to about 32.7 µM), for the others: top-dose activation (signal gain), most hits filed as activators. actives 7.8% (n = 1,300). AID 1963318; further: nearly all actives have a fitted effect of over 55% in size
FLuc SDR ATP = stabilizes firefly luciferase with ATP present | shares compounds with FLuc inh-1 | Potency, µM (highest dose often 32.7 µM), for inactives: at the top dose activation (gain of signal), usual class: activators | actives 8.7% (n = 1,300) | purified FLuc-C-HiBiT + ATP, HiBiT complementation luminescence;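 further: signal reports ligand binding via conformational change of the enzyme rather than luciferase catalysis; % of control where 0% means no effect; nearly all actives have a fitted effect of over 55% in size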
FLuc inh-2 = blocks firefly luciferase enzymatic activity; Potency, µM (series often up to 32.7 µM), for inactives: at the top dose activity change, negative = inhibition, hits mostly inhibitors; purified FLuc-C-HiBiT enzyme, luciferin luminescence; actives 42% (n = 1,300); AID 1963320; shares compounds with FLuc inh-1; further: on the % scale 0 is the no-effect control and ±100 the full control effect; nearly all actives have a fitted effect of over 70% in size
* = called active by the depositor; i = inactive; u = inconclusive; x = no result given; ! = a repeat was not active; [ ] = dose if it differs, or a comment. Unless noted, the call rests on the fitted dose curve; in most records, active means well fitted curve in the direction sought with a large enough effect; inconclusive means small, poorly fitted or top-dose-only effect, or another doubt; inactive means no such curve, though single readings can be large; an effect the other way counts as inactive or inconclusive. Potency means the concentration at half of the fitted maximal effect.

SMILES | HEK cytotox | NPR1 antag | GPT2 inhibitor | FLuc inh-1 | 3T3 cytotox | FLuc SDR -ATP | FLuc SDR ATP | FLuc inh-2
Cc1cc(NCCc2cnccn2)nc(-c2ccccc2O)n1 | u | 0% | -18% | 10µM* | u | 16% | 13% | -17%
CS(=O)(=O)N1CCC(C2CCN(CC3CC3)C2)CC1 (centres undefined) | -19% | 2% | -11% | i | -21% | x | x | x
Cc1ccc(NC(=O)Nc2ccccc2)c(=O)n1CC(=O)NCC1CCCO1 (centres undefined) | -1% | -13% | -21% | 14µM* | u | u | u | u
Cc1ccc(C(=O)NC2CC2)cc1-c1ccc2[nH]ncc2c1 | x | x | x | x | x | 17% | 12% | -16%
CCOC(=O)N1CCc2c(sc(NCc3cccs3)c2C(=O)Nc2ccc(OC)cc2OC)C1 | x | x | x | x | x | 6% | u | 3.1µM*
Cc1ccc(C(=O)NCCn2cccc2-c2nc(-c3ccccc3)no2)cc1F | -7% | 1% | i | i | -4% | x | x | x
O=C(Nc1ccc(Cl)cc1Cl)c1ccn2cncc2c1 | u | -6%[70.6 µM] | i | i | -7%[138 µM] | x | x | x
O=C(O)CCn1ncc2cc(OCc3ccc(-c4cccc(CO)c4)cc3)ccc21 | -7%[172 µM] | -5%[70.6 µM] | u | 20µM* | u | 0%[49.3 µM] | 1%[49.3 µM] | u
COc1cccc(-c2noc(Nc3ccc(OC)c(OC)c3)n2)c1 | u | u | -5% | 2µM* | u | u | 19% | 3.9µM*
O=C(NC1CCN(Cc2ccc(-c3ccsc3)cc2)C1)c1ccccn1 (centres undefined) | u | x | i | x | u | x | x | x
COc1ccc(CN2CCOC[C@H](OCC(=O)N(C)C)C2)cc1 | i | 0%[70.6 µM] | i | i | i | 18%[49.3 µM] | 10%[49.3 µM] | -1%[49.3 µM]
Cc1ccc2nc([C@H]3CCN(C(C)C)C3)[nH]c2c1 | u | 28µM* | -8%[88.5 µM] | 7.9µM* | -25%[174 µM] | 17%[65.7 µM] | 16%[65.7 µM] | u
O=C(NCc1ccco1)Nc1cccc(-c2ccc(N3CCCC3)nn2)c1 | u | -22% | u | 7.1µM* | u | u | u | u
c1cncc(Nc2cc3c(cn2)CN(Cc2ccn[nH]2)CCN3)c1 | x | x | x | x | x | 21%[49.3 µM] | 14%[49.3 µM] | u
Cc1ccc(NC(=O)c2ncoc2-c2ccco2)cc1Cl | x | x | x | x | x | 18% | 14% | u
C[C@H](C(=O)N1CCCC1)C1CC[C@@]2(C)Cc3sc(-c4ccccc4)nc3[C@@H](C)[C@@H]2[C@H]1O (some centres undefined) | 45µM* | u | 2% | 8.9µM* | u | 3.1µM* | 2.2µM* | 2µM*
COc1ccc2nc(-c3ccc(Oc4ccccc4)cc3)sc2c1 | x | x | x | x | x | 28% | u | 11µM*
COCCNC(=O)c1ccc2c(c1)NC(C)(COc1ccc(OC)cc1)CO2 (centres undefined) | u | -19%[70.6 µM] | 3%[88.5 µM] | i | u | x | x | x
C[C@@H]1C(=O)O[C@H]2[C@H]1CC[C@@]1(C)Cc3sc(NC(=O)COCC(=O)O)nc3[C@@H](C)[C@H]21 | i | 0%[70.6 µM] | i | 13µM* | i | 4.5µM* | u | 5.7µM*
COc1ccc(C)cc1NC(=O)C1CCN(C(=O)c2ncn3c2COC(c2ccc(F)cc2)C3)CC1 (centres undefined) | -13% | -25% | i | 7.1µM* | -9% | 12% | u | u
COc1ccc(-c2cc3nc4c(c(=O)n3[nH]2)CN(C(=O)NCc2ccco2)CC4)cc1 | u | -2% | i | 7.1µM* | u | u | 14% | 11µM*
CN(C)c1cccc(C(=O)NC2CCN(c3cc(-c4ccccc4)[nH]n3)C2)c1 (centres undefined) | u | -26% | u | 7.1µM* | u | 13% | 7.9µM* | 7µM*
COc1ccc(CN2CCC3(C2)C(=O)N(C)c2ccccc23)cc1 (centres undefined) | u | 10%[70.6 µM] | 5%[88.5 µM] | i | u | x | x | x
COc1ccc(C(=O)N2CCc3ccc(C(=O)Nc4ccc5c(c4)OCCO5)cc32)cc1 | u | u | 2% | 3.2µM* | u | 30% | u | 5.6µM*
c1ccc(COc2ccccc2-c2nc3ccccc3s2)cc1 | x | x | x | x | x | 16% | 13% | u
SMILES | HEK cytotox | NPR1 antag | GPT2 inhibitor | FLuc inh-1 | 3T3 cytotox | FLuc SDR -ATP | FLuc SDR ATP | FLuc inh-2
CNC(=O)c1cccc(-c2cnc(NC(=O)c3cn(C)cn3)c3c2CCO3)c1 | x | x | x | x | x | 23%[49.3 µM] | u | u
CC1Oc2ccc(NC(=O)c3ccc(F)cc3F)cc2CN(CCc2ccccc2)C1=O (centres undefined) | u | 3% | -8% | i | -26% | x | x | x
CC(C)Oc1cccc(-c2cccc(COc3ccc4c(cnn4CC[S+](C)(=O)[O-])c3)c2)c1 | 28µM* | u | -1% | 6.3µM* | u | 13% | 12% | u
O=C(c1ccc(Cl)nc1)N1CCC(c2nn(-c3ccc(Cl)cc3)c(=O)[nH]2)CC1 | -3% | -8% | 5% | i | 5% | x | x | x
CC(C)CCNC(=O)CCC1CCN(S(=O)(=O)c2cccc(F)c2)CC1 | u | -4% | 0% | i | -3% | x | x | x
Cc1nnc2ccc(N3CCCN(C(=O)NC(C)C)CC3)nn12 | -7%[172 µM] | x | x | x | i | x | x | x
O=C(Cc1cccc(F)c1)NCCn1ccn2nc(-c3ccc(F)cc3)cc2c1=O | u | -16% | i | u | -22% | x | x | x
COc1ccc(-c2nc3ncccc3[nH]2)cc1 | 79µM* | -17%[70.6 µM] | 0%[88.5 µM] | 13µM* | 79µM*! | u | u | 16µM*
CC(C)C(=O)N1Cc2ccccc2CC2(CCCCN2CC2CCNC2)C1 (centres undefined) | -21% | x | i | x | u | x | x | x
CCc1noc(-c2nc(-c3ccccc3C)no2)n1 | u | 2% | i | 14µM* | -24% | 9% | 8% | -14%
Cc1cccc(CCNC(=O)c2sc3nc4n(c(=O)c3c2C)CCCC4)c1 | x | x | x | x | x | 11% | 8% | -5%
CCS(=O)(=O)Nc1ccc(C)n(CC(=O)NC(C)c2ccccc2)c1=O (centres undefined) | -2% | 8% | 0% | i | -14% | x | x | x
